Experimental data reported in PubChem BioAssay.
Where “and” joins values, the source holds several entries; their conditions need not be identical. Identical values can stand only once. Results filed as inconclusive are left out. A structure can be active in one record and inactive in another. Calls of active or inactive are those of the source.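 Rule for the calls, unless noted: active = differentiation response of at least 50%, scaled between solvent and reference control, from cells with both markers; inactive = the rest.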

Tests used:
[1] = rapamycin-like changes in RPL19A-GFP expression – cell-based, S. cerevisiae, multiplex flow cytometry, primary screen (AID 1862; in the data active = percent of DMSO control GFP below about 86%;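 note: lower values mimic rapamycin by blocking the RPL19A rise seen in DMSO cells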); details: S. cerevisiae RPL19A-GFP strain, flow cytometry fluorescence, 3 h; at 10 µM; stronger effect = lower value
[2] = TOR pathway GLN3 branch reporter MEP2-GFP changes – S. cerevisiae, multiplex flow cytometry, primary screen (AID 1867;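 active = GFP response, as percent of the DMSO control, above the screen-wide mean plus 3 SD, about 139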;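 note: median GFP channel fluorescence of barcode-gated MEP2-GFP cells measured by flow cytometry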); details: S. cerevisiae MEP2-GFP strain, 3 h, at 10 µM, stronger effect = higher value, 100% means same as DMSO wells
[3] = TOR pathway RTG branch CIT2 reporter changes – S. cerevisiae, GFP fusion, multiplex flow cytometry, primary screen (AID 1870;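 active = percent response above a set limit, the screen-wide mean plus 3 SD, cut at about 130% in these data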;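 note: barcoded CIT2-GFP strain pooled with four other GFP strains with rapamycin as positive control; median GFP fluorescence per well over plate mean of DMSO wells so 100% = DMSO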); details: S. cerevisiae CIT2-GFP expression, 3 h, at 10 µM, stronger effect = higher value
[4] = TOR pathway LAP4-GFP level changes – S. cerevisiae, multiplex flow cytometry, primary screen (AID 1873;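 active = GFP signal, as percent of the solvent control, above the screen mean plus 3 SD, about 149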); details: S. cerevisiae LAP4-GFP expression, 3 h, at 10 µM, stronger effect = higher value
[5] = yeast AGP1-GFP level changes, GLN3 branch – cell-based, multiplex flow cytometry, S. cerevisiae, primary screen (AID 1887;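 active = GFP signal above the screen-wide mean plus 3 SD, that is over about 124.5% of the solvent control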;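 note: AGP1-GFP fusion strain of S. cerevisiae within a five-strain barcoded multiplex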); details: 3 h, at 10 µM, stronger effect = higher value
[6] = reduced mouse 2C T cell binding to pMHC/ICAM-1 vesicles – MLPCN validation set, flow cytometry, LFA-1/ICAM-1 modulator project, pilot screen (AID 2523;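 active = response below a set limit, under 55% cells CD8-positive and vesicle-bound, and CD8 cells' 90th-percentile brightness under 279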;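 for vesicle binding response: mean PE anti-B7-1 fluorescence of CD8+ cells relative to row control; 100% = QL9-loaded vesicles with DMSO vehicle in the same plate row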); details: 2C mouse CD8+ T cells, at 7 µM, stronger effect = lower value; double positive events: measured here: CD8+/vesicle+ event percentage
[7] = target: Integrin beta-1 (Homo sapiens) + Integrin alpha-4 (Homo sapiens) (UniProt P13612+P05556); test: alpha4beta1 integrin LIBS antibody binding reduction – U937 cells, HUTS-21 mAb, flow cytometry, validation set, VLA-4 allosteric modulator project, pilot screen (AID 2674;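 active = inhibition above 50%, about 3 SD of the validation set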;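 note: antibody binding induced by the VLA-4 ligand LDV present at three times its Kd; 0% = LDV ligand with antibody and no compound and 100% = antibody without LDV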); details: HUTS-21 LIBS mAb binding, at 6.7 µM, stronger effect = higher value, binding induced by LDV ligand
Sequence of Integrin beta-1 (Homo sapiens) + Integrin alpha-4 (Homo sapiens) (P05556 whole entry, looked up): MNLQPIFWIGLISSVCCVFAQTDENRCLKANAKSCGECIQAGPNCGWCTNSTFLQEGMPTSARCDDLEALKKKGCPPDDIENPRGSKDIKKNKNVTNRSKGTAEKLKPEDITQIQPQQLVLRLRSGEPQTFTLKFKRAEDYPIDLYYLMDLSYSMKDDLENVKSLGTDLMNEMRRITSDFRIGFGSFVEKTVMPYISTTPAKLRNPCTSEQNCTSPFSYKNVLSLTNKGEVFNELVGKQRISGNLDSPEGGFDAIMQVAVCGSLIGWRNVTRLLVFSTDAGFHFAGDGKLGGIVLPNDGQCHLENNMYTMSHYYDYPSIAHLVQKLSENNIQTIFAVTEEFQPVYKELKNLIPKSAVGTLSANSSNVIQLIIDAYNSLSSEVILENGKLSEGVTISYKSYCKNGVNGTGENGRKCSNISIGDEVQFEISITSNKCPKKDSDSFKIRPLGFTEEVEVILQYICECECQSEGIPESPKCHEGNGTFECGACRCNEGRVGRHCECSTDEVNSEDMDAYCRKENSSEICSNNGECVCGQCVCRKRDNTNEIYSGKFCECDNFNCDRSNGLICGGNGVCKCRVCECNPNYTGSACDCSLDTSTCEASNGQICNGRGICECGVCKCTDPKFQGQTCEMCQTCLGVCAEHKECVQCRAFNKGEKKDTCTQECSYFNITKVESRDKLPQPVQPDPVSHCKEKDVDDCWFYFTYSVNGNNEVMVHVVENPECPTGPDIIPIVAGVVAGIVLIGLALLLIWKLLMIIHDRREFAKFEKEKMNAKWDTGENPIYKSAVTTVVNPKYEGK
Sequence of Integrin beta-1 (Homo sapiens) + Integrin alpha-4 (Homo sapiens) (P13612 whole entry, looked up): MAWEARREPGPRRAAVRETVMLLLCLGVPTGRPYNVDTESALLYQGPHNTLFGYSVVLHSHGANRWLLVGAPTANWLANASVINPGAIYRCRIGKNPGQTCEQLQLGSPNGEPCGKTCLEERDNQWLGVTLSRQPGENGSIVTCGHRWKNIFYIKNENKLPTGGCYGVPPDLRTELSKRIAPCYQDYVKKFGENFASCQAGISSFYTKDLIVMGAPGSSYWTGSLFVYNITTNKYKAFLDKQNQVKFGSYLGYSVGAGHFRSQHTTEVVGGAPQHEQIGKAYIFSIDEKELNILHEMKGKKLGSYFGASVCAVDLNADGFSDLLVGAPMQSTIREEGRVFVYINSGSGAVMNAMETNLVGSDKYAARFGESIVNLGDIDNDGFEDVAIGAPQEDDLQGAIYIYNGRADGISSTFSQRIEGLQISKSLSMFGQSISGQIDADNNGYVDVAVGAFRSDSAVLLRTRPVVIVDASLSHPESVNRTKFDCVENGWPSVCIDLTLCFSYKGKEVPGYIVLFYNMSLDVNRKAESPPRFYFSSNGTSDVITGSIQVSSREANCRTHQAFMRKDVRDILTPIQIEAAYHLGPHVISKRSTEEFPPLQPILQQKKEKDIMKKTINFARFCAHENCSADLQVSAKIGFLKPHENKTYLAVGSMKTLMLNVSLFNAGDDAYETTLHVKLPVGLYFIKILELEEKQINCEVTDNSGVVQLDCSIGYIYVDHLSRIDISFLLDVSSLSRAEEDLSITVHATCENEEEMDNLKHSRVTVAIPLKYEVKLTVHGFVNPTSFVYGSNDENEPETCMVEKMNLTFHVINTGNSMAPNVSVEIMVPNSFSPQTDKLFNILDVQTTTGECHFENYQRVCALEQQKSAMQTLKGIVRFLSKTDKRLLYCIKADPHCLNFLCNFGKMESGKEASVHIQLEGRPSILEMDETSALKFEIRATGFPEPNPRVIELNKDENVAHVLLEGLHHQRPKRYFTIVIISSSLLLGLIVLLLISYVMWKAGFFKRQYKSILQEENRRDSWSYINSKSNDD

[8] = calorie-restriction mimetic ROS inhibitors, yeast – validation compound set, pilot screen (AID 2706;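 active = superoxide response below 65% of plate, a cut near 3 SD across the whole screen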;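 note: yeast exposed to compound for one week at 30 degrees C before staining; 100% = mean of all compound wells on the same plate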); details: S. cerevisiae aging, superoxide DHE fluorescence; at 10 µM; stronger effect = lower value
[9] = target: Beta-adrenergic receptor kinase 1 (Homo sapiens) (UniProt P25098); test: GRK2 binders displacing RNA aptamer, biochemical, validation, human GRK2, bead flow cytometry (AID 488806;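 active = aptamer binding inhibition above 30%, about 3 SD of noise from non-fluorescent compounds; inactive = inhibition at or below 30%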); details: bead-bound GRK2, FAM-aptamer displacement, at 10 µM, stronger effect = higher value
Sequence of Beta-adrenergic receptor kinase 1 (Homo sapiens) (P25098 whole entry, looked up): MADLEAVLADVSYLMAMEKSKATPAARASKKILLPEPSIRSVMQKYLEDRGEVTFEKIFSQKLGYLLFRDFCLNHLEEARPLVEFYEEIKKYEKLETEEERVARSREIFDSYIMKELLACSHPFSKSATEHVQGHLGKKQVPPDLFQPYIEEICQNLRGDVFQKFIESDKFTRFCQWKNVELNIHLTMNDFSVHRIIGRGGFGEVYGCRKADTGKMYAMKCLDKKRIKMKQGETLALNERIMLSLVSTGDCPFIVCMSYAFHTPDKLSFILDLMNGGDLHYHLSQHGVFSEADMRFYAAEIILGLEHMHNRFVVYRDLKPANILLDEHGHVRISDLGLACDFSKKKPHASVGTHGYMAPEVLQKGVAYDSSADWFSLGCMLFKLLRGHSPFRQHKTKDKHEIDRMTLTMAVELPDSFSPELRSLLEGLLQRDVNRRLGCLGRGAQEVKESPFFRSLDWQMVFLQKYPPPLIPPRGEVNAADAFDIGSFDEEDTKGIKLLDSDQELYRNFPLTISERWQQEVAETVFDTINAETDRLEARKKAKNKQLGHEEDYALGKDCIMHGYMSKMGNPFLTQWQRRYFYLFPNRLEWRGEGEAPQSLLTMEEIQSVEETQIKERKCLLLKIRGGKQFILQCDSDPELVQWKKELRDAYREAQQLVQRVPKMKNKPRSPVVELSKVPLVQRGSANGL

[10] = target: Beta-2 adrenergic receptor (Homo sapiens) (UniProt P07550); test: agonist-induced loss of surface beta2AR – cell-based, FAP fluorogen, flow cytometry, validation set, pilot screen (AID 504459;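 active = percent response above 42, roughly 3 SD of non-fluorescent test compounds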;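 note: agonist-driven loss of surface beta2AR via internalization measured by FAP dye flow cytometry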); details: Am2.2-beta2AR cells, at 10 µM, stronger effect = higher value
Sequence of Beta-2 adrenergic receptor (Homo sapiens) (P07550 whole entry, looked up): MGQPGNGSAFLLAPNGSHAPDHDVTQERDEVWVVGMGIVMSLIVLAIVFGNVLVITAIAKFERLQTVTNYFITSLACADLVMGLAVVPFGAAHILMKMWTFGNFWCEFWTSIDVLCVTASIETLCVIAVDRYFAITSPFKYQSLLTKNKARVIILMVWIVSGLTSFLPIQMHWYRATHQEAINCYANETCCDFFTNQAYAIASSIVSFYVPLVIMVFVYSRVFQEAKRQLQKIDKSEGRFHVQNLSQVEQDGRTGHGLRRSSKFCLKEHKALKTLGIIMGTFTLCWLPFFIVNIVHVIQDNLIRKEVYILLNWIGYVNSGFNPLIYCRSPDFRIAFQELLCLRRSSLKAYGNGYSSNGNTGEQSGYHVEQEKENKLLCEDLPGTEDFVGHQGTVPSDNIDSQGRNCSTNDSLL

[11] = target: AP-2 complex subunit beta (Homo sapiens) (UniProt P63010); test: beta-arrestin/AP2 interaction blockers – biochemical, validation set, GST-AP2 beads, flow cytometry, pilot screen (AID 504541;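 active = inhibition above 54%, about 3 SD of non-fluorescent compounds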;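 note: AP2 carries R879A mutation and is captured from E. coli lysate; bead-bound FITC arrestin peptide fluorescence measuring arrestin peptide binding to AP2; 0% = DMSO wells and 100% = excess unlabeled arrestin peptide control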); details: FITC arrestin peptide, at 10 µM, stronger effect = higher value, AP2 beta2 appendage fragment, R879A mutant
Sequence of AP-2 complex subunit beta (Homo sapiens) (P63010 whole entry, looked up, the tested form may be a part, one chain of several): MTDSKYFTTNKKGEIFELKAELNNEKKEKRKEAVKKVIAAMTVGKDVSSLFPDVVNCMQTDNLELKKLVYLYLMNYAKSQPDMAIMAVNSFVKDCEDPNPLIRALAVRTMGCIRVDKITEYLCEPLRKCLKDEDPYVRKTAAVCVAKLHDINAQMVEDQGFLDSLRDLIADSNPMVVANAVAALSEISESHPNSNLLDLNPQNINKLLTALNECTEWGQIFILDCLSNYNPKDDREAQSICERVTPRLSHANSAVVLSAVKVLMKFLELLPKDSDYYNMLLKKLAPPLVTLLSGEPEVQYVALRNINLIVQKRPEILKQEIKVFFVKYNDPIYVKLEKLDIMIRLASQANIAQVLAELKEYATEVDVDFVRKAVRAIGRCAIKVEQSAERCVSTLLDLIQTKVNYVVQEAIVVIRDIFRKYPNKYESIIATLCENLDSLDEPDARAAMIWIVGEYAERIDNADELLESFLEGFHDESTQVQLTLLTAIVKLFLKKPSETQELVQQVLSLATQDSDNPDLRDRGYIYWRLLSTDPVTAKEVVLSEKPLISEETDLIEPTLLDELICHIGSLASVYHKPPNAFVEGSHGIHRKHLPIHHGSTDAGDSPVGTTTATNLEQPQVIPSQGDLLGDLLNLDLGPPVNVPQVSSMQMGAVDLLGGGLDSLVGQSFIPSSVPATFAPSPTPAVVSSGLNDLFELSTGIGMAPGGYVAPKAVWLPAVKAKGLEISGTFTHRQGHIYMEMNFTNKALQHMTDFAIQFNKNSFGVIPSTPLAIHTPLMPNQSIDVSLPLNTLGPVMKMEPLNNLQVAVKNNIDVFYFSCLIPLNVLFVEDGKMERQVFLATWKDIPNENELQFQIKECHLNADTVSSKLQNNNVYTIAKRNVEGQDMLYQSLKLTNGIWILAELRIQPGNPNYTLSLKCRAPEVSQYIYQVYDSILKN

[12] = cytosolic pH regulators acting via V-ATPase – S. cerevisiae, pHLuorin, HTS validation (AID 504600; in the data active = response above about 15%;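 note: plate controls were DMSO for no effect and reference compound for full effect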); details: V-ATPase proton transport, at 10 µM, stronger effect = higher value
[13] = system: anti-desmoglein-3 scFv antibody binding to human DSG3; test: blockers of pathogenic pemphigus antibody–desmoglein-3 binding – biochemical, validation compound set, bead-based, flow cytometry, pilot screen (AID 588368;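 active = binding below the plate cutoff, the plate median minus 3 SD, with a reading above zero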;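 note: signal is the median channel fluorescence of bead-bound GFP antibody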); details: Protein G beads, DSG3-Fc, scFv-GFP binding, at 10 µM, stronger effect = lower value
[14] = Nile Red efflux blockade in pump-expressing yeast – validation compound set, multiplex, phenotypic, pilot screen (AID 588506;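 active = efflux inhibition above 0.42, the validation set average plus 4 SD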;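 note: Nile Red retained in cells so higher fluorescence means more efflux inhibition; 0 = negative control wells and 1 = enniatin B 25 µM full block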); details: S. cerevisiae pump-expressing triplex, Nile Red efflux flow cytometry; at 10 µM; stronger effect = higher value; the pumps come from Candida albicans
[15] = target: ATP-binding cassette sub-family B member 6 (Homo sapiens) (UniProt Q9NP58); test: blockers of ABCB6-driven porphyrin uptake – K562-ABCB6 cells, flow cytometry, validation set, pilot screen (AID 588550;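 active = inhibition above the screen-wide mean plus 3 SD, about 51%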;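 note: 0% = DMSO wells and 100% = benzethonium chloride 70 µM positive control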); details: K562-ABCB6 porphyrin accumulation, 1 h, at 10 µM, stronger effect = higher value
Sequence of ATP-binding cassette sub-family B member 6 (Homo sapiens) (Q9NP58 whole entry, looked up): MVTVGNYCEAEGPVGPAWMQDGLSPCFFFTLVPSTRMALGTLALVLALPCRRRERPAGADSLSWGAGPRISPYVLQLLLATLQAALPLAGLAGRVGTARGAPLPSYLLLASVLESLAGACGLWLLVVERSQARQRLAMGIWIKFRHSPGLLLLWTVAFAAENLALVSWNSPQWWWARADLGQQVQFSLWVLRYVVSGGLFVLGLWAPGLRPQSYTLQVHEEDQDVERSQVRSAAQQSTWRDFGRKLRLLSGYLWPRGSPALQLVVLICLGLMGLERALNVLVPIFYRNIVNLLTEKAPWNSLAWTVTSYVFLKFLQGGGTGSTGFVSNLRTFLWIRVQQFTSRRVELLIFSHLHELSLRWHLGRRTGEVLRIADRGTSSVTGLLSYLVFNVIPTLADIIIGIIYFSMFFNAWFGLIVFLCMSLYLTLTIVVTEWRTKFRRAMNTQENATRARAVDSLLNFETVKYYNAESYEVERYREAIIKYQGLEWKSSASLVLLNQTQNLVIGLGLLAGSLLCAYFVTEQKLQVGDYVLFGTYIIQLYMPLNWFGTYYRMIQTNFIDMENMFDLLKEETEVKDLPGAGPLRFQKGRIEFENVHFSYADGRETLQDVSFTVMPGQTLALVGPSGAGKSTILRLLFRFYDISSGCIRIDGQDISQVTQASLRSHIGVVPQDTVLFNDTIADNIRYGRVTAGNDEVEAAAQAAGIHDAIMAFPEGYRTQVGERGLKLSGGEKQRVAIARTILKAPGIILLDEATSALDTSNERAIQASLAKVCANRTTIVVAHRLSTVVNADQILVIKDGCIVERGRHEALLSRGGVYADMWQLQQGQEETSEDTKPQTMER

[16] = AML differentiation inducers, ER-HoxA9 marrow cells – cell-based, GFP/MAC1 double positive, flow cytometry, validation set, primary screen (AID 588685); details: stronger effect = higher value, normalized: vehicle 0, fulvestrant 100;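 note: compound exposure lasts four days before antibody staining and flow analysis; 0% = DMSO wells and 100% = 5 µM fulvestrant positive control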

Cc1ccc2c(c1)C1(C(=O)N2)N2CCCC2C(C(=O)c2ccc3ccccc3c2)C12C(=O)Nc1ccccc12 (stereo not drawn)
inactive: percent of DMSO control GFP [1] 107% | GFP response vs DMSO [2] 93% | percent response of DMSO control [3] 115% | GFP response vs DMSO [4] 89.4% | GFP response, % of DMSO [5] 101% | vesicle binding response [6] 224% | inhibition [7] -8.75% | superoxide response (% of plate) [8] 94.8% | aptamer binding inhibition [9] 1% | response [10] 3.54% | inhibition [11] -0.28% | response [12] 2.26% | binding (% of control) [13] 97.2% | efflux inhibition (fraction of control) [14] 0.24 | inhibition [15] -11% | differentiation response [16] -0.73%
60.9%: double positive events [6]

CO[C@H]1C=CO[C@@]2(C)Oc3c(C)c(O)c4c(O)c(c(C=NN5CCN(C)CC5)c(O)c4c3C2=O)NC(=O)C(C)=CC=C[C@H](C)[C@H](O)[C@@H](C)[C@@H](O)[C@@H](C)[C@H](OC(C)=O)[C@@H]1C
inactive: percent of DMSO control GFP [1] 93.3% | GFP response vs DMSO [2] 127% | percent response of DMSO control [3] 93.9% | GFP response vs DMSO [4] 78.7% | GFP response, % of DMSO [5] 98.2% | vesicle binding response [6] 575% | inhibition [7] -46.9% | superoxide response (% of plate) [8] 105% | aptamer binding inhibition [9] 3% | response [10] 9.39% | inhibition [11] -2.48% | response [12] -1.49% | binding (% of control) [13] 99.2% | efflux inhibition (fraction of control) [14] 0.01 | inhibition [15] 12% | differentiation response [16] 2.46%
64.9%: double positive events [6]

COC(=O)C1=C(C)NC(C)=C(C(=O)OCCN(C)Cc2ccccc2)C1c1cccc([N+](=O)[O-])c1 (stereo not drawn)
61.3%: double positive events [6]
active: inhibition [11] 57.5%
inactive: percent of DMSO control GFP [1] 101% | GFP response vs DMSO [2] 108% | percent response of DMSO control [3] 96.5% | GFP response vs DMSO [4] 100% | GFP response, % of DMSO [5] 110% | vesicle binding response [6] 159% | inhibition [7] 0.25% | superoxide response (% of plate) [8] 98.7% | aptamer binding inhibition [9] 1% | response [10] 0.14% | response [12] -9.84% | binding (% of control) [13] 97.3% | efflux inhibition (fraction of control) [14] 0.01 | inhibition [15] -2% | differentiation response [16] -1.65%

Cc1cccc(OCC(=O)Nc2ccc(C(=O)NCC(C)C)cc2)c1
inactive: percent of DMSO control GFP [1] 102% | GFP response vs DMSO [2] 102% | percent response of DMSO control [3] 98.3% | GFP response vs DMSO [4] 110% | GFP response, % of DMSO [5] 115% | vesicle binding response [6] 156% | inhibition [7] 16.8% | superoxide response (% of plate) [8] 97.4% | aptamer binding inhibition [9] 3% | response [10] -25% | inhibition [11] -3.7% | response [12] 0.58% | binding (% of control) [13] 99.3% | efflux inhibition (fraction of control) [14] -0.09 | inhibition [15] 3% | differentiation response [16] 32.5%
62.1%: double positive events [6]

COc1cc(Cc2cnc(N)nc2N)cc(OC)c1OC
inactive: percent of DMSO control GFP [1] 100% and 102% | GFP response vs DMSO [2] 95.1% and 101% | percent response of DMSO control [3] 91.9% and 102% | GFP response vs DMSO [4] 84.8% and 103% | GFP response, % of DMSO [5] 96.4% and 102% | vesicle binding response [6] 247% and 222% | inhibition [7] -113% and 1.62% | superoxide response (% of plate) [8] 106% | aptamer binding inhibition [9] 2% and -4% | response [10] -5.11% | inhibition [11] -0.17% and -5.67% | response [12] 1.16% and -26% | binding (% of control) [13] 95.8% and 103% | inhibition [15] -11% and 7% | differentiation response [16] 0.24% and -3.43%
62.8% and 60.9%: double positive events [6]
0.61 (active) and 0.18 (inactive): efflux inhibition (fraction of control) [14]

COc1cc(CNCCc2c[nH]c3ccccc23)cc(Cl)c1OCC(N)=O
inactive: percent of DMSO control GFP [1] 107% | GFP response vs DMSO [2] 97.4% | percent response of DMSO control [3] 102% | GFP response vs DMSO [4] 94% | GFP response, % of DMSO [5] 97.2% | vesicle binding response [6] 340% | inhibition [7] -7.25% | superoxide response (% of plate) [8] 102% | aptamer binding inhibition [9] -6% | response [10] 14.8% | inhibition [11] -2.94% | response [12] 1.24% | binding (% of control) [13] 99.9% | efflux inhibition (fraction of control) [14] 0.3 | inhibition [15] 0% | differentiation response [16] -10.4%
66.2%: double positive events [6]

CCCN1CCC(NC(=O)Nc2ccc(Br)cc2)CC1
inactive: percent of DMSO control GFP [1] 104% | GFP response vs DMSO [2] 110% | percent response of DMSO control [3] 102% | GFP response vs DMSO [4] 92.7% | GFP response, % of DMSO [5] 102% | vesicle binding response [6] 96.6% | inhibition [7] -0.45% | superoxide response (% of plate) [8] 94.7% | aptamer binding inhibition [9] -5% | response [10] 1.9% | inhibition [11] -13.3% | response [12] 1.92% | binding (% of control) [13] 96.8% | efflux inhibition (fraction of control) [14] -0.23 | inhibition [15] 16% | differentiation response [16] 13.9%
63.2%: double positive events [6]

CC[N+](C)(C)c1cccc(O)c1
57.5%: double positive events [6]
inactive: percent of DMSO control GFP [1] 103% | GFP response vs DMSO [2] 99.3% | percent response of DMSO control [3] 112% | GFP response vs DMSO [4] 97.3% | GFP response, % of DMSO [5] 102% | vesicle binding response [6] 123% | inhibition [7] -0.45% | superoxide response (% of plate) [8] 90.1% | response [10] -3.94% | inhibition [11] -0.12% | response [12] -0.97% | binding (% of control) [13] 103% | efflux inhibition (fraction of control) [14] -0.17 | inhibition [15] -7% | differentiation response [16] 7.09%
active: aptamer binding inhibition [9] 56%

Oc1ccccc1OCCOc1ccccc1OCCOc1ccccc1O
inactive: percent of DMSO control GFP [1] 100% | GFP response vs DMSO [2] 108% | percent response of DMSO control [3] 105% | GFP response vs DMSO [4] 117% | GFP response, % of DMSO [5] 110% | vesicle binding response [6] 245% | inhibition [7] 15.9% | superoxide response (% of plate) [8] 97.2% | aptamer binding inhibition [9] -2% | response [10] -15.9% | inhibition [11] 1.79% | response [12] -8.12% | binding (% of control) [13] 112% | efflux inhibition (fraction of control) [14] -0.04 | inhibition [15] 6% | differentiation response [16] -6.96%
62.1%: double positive events [6]
